Where “and” joins values, the source holds several entries; their conditions need not be identical. Identical values can stand only once. Results filed as inconclusive are left out. Calls of active or inactive are those of the source. The call rests on the fitted dose curve; in most records, active means well fitted curve in the direction sought with a large enough effect; inconclusive means small, poorly fitted or top-dose-only effect, or another doubt; inactive means no such curve, though single readings can be large or run the other way.
Potency means the concentration at half of the fitted maximal effect.

Chain of Lysosomal acid glucosylceramidase (Homo sapiens) (P04062 whole entry N409S): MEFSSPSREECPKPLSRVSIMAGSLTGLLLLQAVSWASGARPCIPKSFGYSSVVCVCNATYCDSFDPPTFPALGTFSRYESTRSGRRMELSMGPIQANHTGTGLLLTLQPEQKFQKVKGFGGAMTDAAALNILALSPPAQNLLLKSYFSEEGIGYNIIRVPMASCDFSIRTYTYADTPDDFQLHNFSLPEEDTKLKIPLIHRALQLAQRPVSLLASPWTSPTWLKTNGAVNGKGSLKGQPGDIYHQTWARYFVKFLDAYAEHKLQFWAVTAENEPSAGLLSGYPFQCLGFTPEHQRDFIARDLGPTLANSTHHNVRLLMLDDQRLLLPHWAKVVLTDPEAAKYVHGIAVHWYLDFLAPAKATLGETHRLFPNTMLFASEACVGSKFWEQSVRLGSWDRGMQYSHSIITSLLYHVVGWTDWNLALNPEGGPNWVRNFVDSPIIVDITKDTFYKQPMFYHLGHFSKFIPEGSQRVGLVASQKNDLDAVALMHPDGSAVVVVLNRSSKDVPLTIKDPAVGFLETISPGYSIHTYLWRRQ

For this assay, the target named is Lysosomal acid glucosylceramidase (Homo sapiens) (UniProt P04062). Description: qHTS Assay for Inhibitors and Activators of N370S glucocerebrosidase as a Potential Chaperone Treatment of Gaucher Disease: Primary Screen Confirmation. Particulars: N370S glucocerebrosidase enzyme activity, fluorogenic substrate; series mostly up to 54 µM. An excerpt:
NIH Chemical Genomics Center [NCGC]
NIH Molecular Libraries Probe Production Centers Network [MLPCN]
Assay Submitter (PI): Wei Zheng
Glucocerebrosidase (GC) catalyzes the hydrolysis of beta-glucocerebroside to glucose and ceramide in lysosomes. Mutations in the glucocerebrosidase gene result in Gaucher disease, an autosomal recessive lysosomal storage disorder. Many of the mutations encountered in patients with Gaucher disease are missense alterations that may cause misfolding, decreased stability and/or mistrafficking of this lysosomal protein. […] These inhibitors include iminosugar analogs and three non-iminosugar inhibitors identified from a previous HTS of 62,000 compounds with the wild type recombinant enzyme. However, the enhancement of enzyme activity by the chaperone action of an enzyme inhibitor must be balanced against the direct inhibition of the enzyme. An enzyme activator could also function as a chaperone by binding to the enzyme and helping to correct its misfolding and mistrafficking. While activators for GC have not yet been identified, they may have better therapeutic potential than inhibitors. Therefore the discovery and development of chemical activators may provide a new strategy for the chaperone therapy.
We have optimized a new assay using N370S mutant GC derived from the spleen of a Gaucher patient. […] In addition, the MLPCN compound library has expanded, which increases the chance of finding new and better probes.
NCGC Assay Protocol Summary:
This is a fluorogenic enzyme assay with 4-methylumbelliferyl-beta-D-glucopyranoside as the substrate and N370S glucocerebrosidase from human spleen homogenate as the enzyme preparation. Upon the hydrolysis of this fluorogenic substrate, the resulting product, […] which can be detected by a standard fluorescence plate reader. Data were normalized to the controls for basal activity (without enzyme) and 100% activity (with enzyme). The AC50 values were determined from concentration-response data modeled with the standard Hill equation.
Assay buffer: 50 mM citric acid (titrated with potassium phosphate to pH 5.0), 100 mM potassium chloride, 10 mM sodium chloride, 1 mM magnesium chloride, 0.01% Tween-20.
1536-well assay protocol:
(1) Add 2 ul/well of spleen homogenate (27 ug final)
(2) Add 23 nL compounds in DMSO solution. The final titration was 0.5 nM to 58 uM.
(3) Add 2 ul of substrate (1 mM final)
(4) Incubate at 37C for 40 min.
(5) Add 2 ul stop solution (1M NaOH and 1M Glycine mixture, pH 10)
(6) Detect the assay plate in a ViewLux plate reader (PerkinElmer) with Ex=365 nm and Em=440nm.
Keywords: Glucocerebrosidase, beta-glucosidase, Gaucher Disease, pharmacological chaperone, chaperone therapy, high throughput screening, glucocerebrosidase inhibitor, MLSMR, MLSCN, NIH Roadmap, qHTS and NCGC
In the case of `O=S(=O)(c1ccccc1C(F)(F)F)N1CCN(c2nc(-c3ccccc3)nc3ccccc23)CC1`, the Potency was 2.91 µM (active). On to `Cc1cc(C)n2ncc(C(=O)Nc3cccc(O)c3)c2n1`, for which the Potency result is “inactive”.

Turning to `NCCCN(Cc1ccc(Cl)c(Cl)c1)c1ccccn1`, the Potency entry is “inactive”. On to `CCCCNC(=S)NCCCN(Cc1ccc(Cl)c(Cl)c1)c1ccc(Br)cn1`, for which the Potency entry was “inactive”. To `C#CCOCCOCCOCCNc1nc(N2CCN(C(=O)CCCCCCCCCCNC(=O)[C@H](CO)n3cc(CCCSC)nn3)CC2)nc(N2CCN(C(=O)CCCCCCCCCCNC(=O)[C@H](CCCN=C(N)N)n3cc(C[C@@H](C)CC)nn3)CC2)n1` belongs 6.51 µM (active); to `O=[N+]([O-])c1ccccc1S(=O)(=O)N1CCN(c2nc(-c3cccs3)nc3ccccc23)CC1`, 0.73 µM (active); to `COc1ccc(-c2cc3ccc(OCC(C)=O)cc3oc2=O)cc1`, “inactive”. To `CC(=O)c1ccc(S(=O)(=O)N2CCN(c3nc(-c4cccs4)nc4ccccc34)CC2)cc1` belongs 1.79 µM (active). Turning to `CC(C)C(C)NC(=O)CSc1nc2scc(-c3ccco3)c2c(=O)n1-c1ccccc1` (stereo not given), the Potency entry was “inactive”. As to `C#CCOCCOCCOCCNc1nc(N2CCN(C(=O)CCCCCCCCCCNC(=O)[C@H](CCCCN)n3cc(C)nn3)CC2)nc(N2CCN(C(=O)CCCCCCCCCCNC(=O)[C@H](CCCN=C(N)N)n3cc(C[C@@H](C)CC)nn3)CC2)n1`, the Potency was 7.3 µM (active). Take `S=C(NCCCc1cnc[nH]1)NCCCN(Cc1ccc(Cl)c(Cl)c1)c1ccc(Br)cn1`: the Potency is 650 nM (active) and 579 nM (active). In the case of `Cc1nc2nc(-c3ccccc3)cn2nc1C`, the Potency result was “inactive”. With `CC(=O)NCCCN(Cc1ccc(Cl)c(Cl)c1)c1ccc(Br)cn1`, the Potency result was “inactive”.

`Cc1ccc(S(=O)(=O)N2CCN(c3nc(-c4cccs4)nc4ncccc34)CC2)cc1`: the Potency is 2.25 µM (active). With `CS(=O)(=O)N1CCN(c2nc(-c3cccs3)nc3ccccc23)CC1`, the Potency is 11.4 µM (active). For `CCCCN(CCCNC(=S)NCCCc1cnc[nH]1)c1ccc(Br)cn1` the value was 8.18 µM (active). For `CC(=O)c1ccccc1S(=O)(=O)N1CCN(c2nc(-c3cccs3)nc3ccccc23)CC1`, the Potency was 3.26 µM (active). For `Cc1ccc(S(=O)(=O)N2CCN(c3nc(-c4ccc(F)cc4)nc4cc(Cl)ccc34)CC2)cc1` the value was “inactive”; for `Cc1ccc(S(=O)(=O)N2CCN(c3nc(-c4cnccn4)nc4ccccc34)CC2)cc1`, “inactive”. For `Oc1ccccc1Nc1nc(NCC2CCCO2)c2ccccc2n1` (stereo not given) the value was “inactive”.

`CNCCN(C)c1nc(-c2cccs2)nc2ccccc12`: the Potency entry was “inactive”. As for `Cc1cccc(S(=O)(=O)N2CCN(c3nc(-c4cccs4)nc4ccccc34)CC2)c1`, the Potency is 2.01 µM (active). For `S=C(NCCCc1cnc[nH]1)NCCCN(CCc1ccccc1)c1ccc(Br)cn1`, the Potency was 2.25 µM (active).

Take `CCCCNC(=S)NCCCc1cnc[nH]1`: the Potency result is “inactive”. As to `COc1ccc(S(=O)(=O)N2CCN(c3nc(-c4cccs4)nc4ccccc34)CC2)cc1OC`, the Potency was 1.16 µM (active). For `S=C(NCCCc1cnc[nH]1)NCCCN(Cc1ccc(Cl)c(Cl)c1)c1ccccn1` the value was 7.29 µM (active).

`CCc1ccc(NC(=O)CN(c2ccc(OC)cc2)S(=O)(=O)c2c(C)[nH]c(=O)[nH]c2=O)cc1`: the Potency is 6.51 µM (active).

Regarding `COc1cccc(CN(C)c2nc(-c3cccs3)nc3ccccc23)c1`, the Potency was 2.01 µM (active). Regarding `c1ccc(CNc2nc(-c3cccs3)nc3ccccc23)cc1`, the Potency was 7.13 µM (active) and 5.66 µM (active). On to `O=[N+]([O-])c1ccccc1S(=O)(=O)N1CCN(c2nc(-c3ccccc3)nc3ccccc23)CC1`, for which the Potency is 5.69 µM (active). For `O=S(=O)(c1ccc(F)cc1)N1CCN(c2nc(-c3cccc(Br)c3)nc3ccccc23)CC1` the value was “inactive”.

In the case of `O=S(=O)(/C=C/c1ccccc1)N1CCN(c2nc(-c3ccccc3)nc3ccccc23)CC1`, the Potency is 11.6 µM (active). To `Cc1ccc(S(=O)(=O)N2CCN(c3nc(-c4cccs4)nc(C)c3C)CC2)cc1` belongs 2.84 µM (active); to `CC(=O)N1CCN(C(=O)c2cc(-c3ccc(Cl)s3)nc3ccccc23)CC1`, “inactive”; to `Cc1ccc(S(=O)(=O)N2CCN(c3nc(-n4cnc5ccccc54)nc4ccccc34)CC2)cc1`, “inactive”. For `Cc1ccc(-c2nc(Nc3ccc(O)cc3)c3ccccc3n2)cc1` the value was 12.7 µM (active). For `Cc1ccc(S(=O)(=O)N2CCN(c3nc(-c4cccs4)nc4cccnc34)CC2)cc1` the value was 2.53 µM (active); for `O=S(=O)(c1ccc2ncsc2c1)N1CCN(c2nc(-c3cccs3)nc3ccccc23)CC1`, 0.366 µM (active); for `Cc1ccc(S(=O)(=O)N(C)CCN(C)c2nc(-c3cccs3)nc3ccccc23)cc1`, 2.25 µM (active). Regarding `COc1ccc(S(=O)(=O)N2CCN(c3nc(-c4cccs4)nc4ccccc34)CC2)cc1`, the Potency was 0.819 µM (active).

(Values after PubChem BioAssay AID2590 (National Center for Advancing Translational Sciences (NCATS), 2010).)
